In experiment [1] the target is T1, Hexokinase-4 (Homo sapiens) + Glucokinase regulatory protein (Homo sapiens) (UniProt P35557+Q14397). As to the kind of experiment: qHTS assay for inhibitors of recombinant human GCK-GKRP interaction: ADP-Glo assay (AID 743206).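 Also: plate controls were DMSO plus enzyme for no effect and no enzyme for full effect.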 The method, boiled down:
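GST-GCK and FLAG-GKRP (15 nM each in the dispensed mix, with 2 uM S6P) react with 0.4 mM ATP and 5 mM glucose (final) in Hepes pH 7.6 for 60 min at room temperature. ADP is measured by ADP-Glo luminescence.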
A general note: In qHTS, concentration-response curves come from the screen itself.

Experiment [2] addresses T1, Hexokinase-4 (Homo sapiens) + Glucokinase regulatory protein (Homo sapiens). Kind of experiment: qHTS assay for inhibitors of recombinant human GCK-GKRP interaction: HTRF assay (AID 743207).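 Also: 0% = DMSO with GCK present and -100% = DMSO wells lacking GCK.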 In a few lines:
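HTRF read-out (ex 320 nm; 615/665 nm emission) after 60 min RT equilibration of 5 nM GST-GCK, 5 nM FLAG-GKRP, 2 uM S6P, compound and anti-FLAG/anti-GST detection antibodies; signal normalized between DMSO wells with and without GCK.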

A short description of experiment [3]: qHTS Assay for Identifying Gametocytocidal Compounds (AID 743244). Also: potency is read from the fitted curve at half-maximal effect.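 As to max response: % is scaled to controls: 0 for no effect and ±100 for the full control effect; actives lower the fluorescent signal which means gametocytes are killed.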 As to conditions: P. falciparum 3D7 stage III-V gametocytes, alamarBlue, 72 h; max response: stronger effect = lower value. In a few lines:
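Compounds are pinned into medium, gametocytes (stage III–V, 3D7, 20,000 cells/well) added, and plates held 72 h at 37 °C in 5% CO2. AlamarBlue follows for 24 h before fluorescence reading.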

Experiment [4] in a line: qHTS profiling of the MIPE4 collection as inhibitors of Plasmodium falciparum (3D7) proliferation (AID 743344; call rule not given here;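 also: scaled between DMSO vehicle wells and 0.29 µM artemisinin as full inhibition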). The note with it: P. falciparum 3D7 in erythrocytes, SYBR Green DNA fluorescence, 72 h; at 28.5 µM (top of the series) unless noted. In a few lines:
(§1)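 Erythrocytes infected with P. falciparum (0.3% parasitemia, 2.5% hematocrit) incubated with compounds 72 h at 37 C, 5% CO2. Lysis with saponin/Triton buffer containing SYBR Green I, overnight at room temperature in the dark; DNA fluorescence (485/535 nm) normalised to 0.29 uM artemisinin and DMSO.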

Experiment [5] can be described thus: qHTS profiling of the MIPE4 collection as inhibitors of Plasmodium falciparum (HB3) proliferation (AID 743347; call rule not given here;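 also: plate controls were DMSO vehicle wells for no effect and artemisinin wells for full effect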). As to conditions: P. falciparum HB3 in erythrocytes, SYBR Green DNA, 72 h; at 28.5 µM (top of the series) unless noted. The method, boiled down: as §1
Experiment [6] in a line: High-throughput drug toxicity screening in the BPDCN cell line Gen2.2 (AID 1224824; call rule not given here;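 also: cells exposed to compounds for 48 h before reading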). As to conditions: Gen2.2 BPDCN cells; at 45.8 µM (top of the series) unless noted. The method, boiled down: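 CellTiter-Glo luminescence after 48 h compound exposure of Gen2.2 cells; percent activity set with DMSO as 100% and bortezomib (9.2 uM final) as 0%. Cells seeded at 500 per well, RPMI + 10% FBS, 37 °C.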

Experiment [7] can be described thus: High-throughput drug toxicity screening in the BPDCN cell line Cal-1 (AID 1224825; call rule not given here). The note with it: Cal-1 BPDCN cell viability, qHTS; at 45.8 µM (top of the series) unless noted. The method, boiled down:
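Exponentially growing Cal-1 cells, 500 per well in phenol red-free RPMI with 10% FBS, were exposed to compounds for 48 h at 37 °C, 5% CO2. Viability was read by CellTiter-Glo luminescence and normalised to DMSO (100%) and 9.2 uM bortezomib (0%).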

Experiment [8] in a line: qHTS assay for measurement of the activity of small molecule inhibitors on Zika virus induced Caspase-3 activity in human iPSC derived neural progenitor cells (hNPCs) (AID 1224857). Also: % of control where 0% means no effect; nearly all actives have a fitted effect of over 65% in size. The method, boiled down:
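Pretreat hNPCs with compound 1 h; infect ZIKV 2 FFU/cell; 6 h 37 C, 5% CO2; Caspase-Glo 3/7, 30 min RT; luminescence; normalize to no-virus and virus-only wells.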

The nature of experiment [9]: qHTS Screen of the MIPE 4.0 Collection Against Ewings Sarcoma (RDES) (AID 1259252). Also: nearly all actives have a fitted effect of over 35% in size. Also: potency is read from the fitted curve at half-maximal effect. The method, boiled down: (§2)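 Compound titrations go onto adherent log-phase cells 4 h after seeding, incubate 48 h at 37C, then CellTiter-Glo luminescence reports viability relative to DMSO and cell-free controls.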
Experiment [10] is described as follows: qHTS Screen of the MIPE 4.0 Collection Against Ewings Sarcoma (EW8) (AID 1259255). Also: nearly all actives have a fitted effect of over 35% in size. Also: potency is read from the fitted curve at half-maximal effect.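 As to viability: 100% = DMSO-treated cells and 0% = medium-only wells without cells.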 In a few lines: as §2
The nature of experiment [11]: qHTS profiling of the MIPE4 collection as inhibitors of Plasmodium falciparum (DD2) proliferation (AID 743345; call rule not given here). As to conditions: P. falciparum Dd2 in erythrocytes, SYBR Green DNA, 72 h; at 28.5 µM (top of the series) unless noted. The method, boiled down: as §1
Experiment [12] can be described thus: qHTS profiling of the MIPE4 collection as inhibitors of Plasmodium falciparum (DD2) proliferation (Rep 2) (AID 743346; call rule not given here). As to conditions: P. falciparum Dd2 in erythrocytes, SYBR Green DNA, 72 h; at 28.5 µM (top of the series) unless noted. The method, boiled down:
as §1

Experiment [13] is described as follows: qHTS Screen of the MIPE 4.0 Collection Against Ewings Sarcoma (TC32) (AID 1259256). Also: nearly all actives have a fitted effect of over 45% in size. Also: potency is read from the fitted curve at half-maximal effect. The method, boiled down: as §2
A short description of experiment [14]: qHTS Screen of the MIPE 4.0 Collection Against Ewings Sarcoma (TC71) (AID 1259253). Also: potency is read from the fitted curve at half-maximal effect; nearly all actives have a fitted effect of over 40% in size. In a few lines: as §2
Experiment [15] can be described thus: qHTS assay for measurement of the activity of small molecule inhibitors on Zika virus induced Caspase-3 activity in human astrocytoma cells (AID 1224859).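 Also: plate controls were ZIKV-infected untreated cells for no effect and uninfected cells for full effect.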 The method, boiled down: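 Human SNB-19 astrocytoma cells in RPMI 1640 with 10% FBS receive compound one hour ahead of Zika virus at 2 FFU/cell. After 6 h infection, caspase-3/7 activity is detected by Caspase-Glo luminescence.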

Experiment [16] in a line: qHTS assay for cell viability of HEK293 cells (AID 743288). Also: % is scaled to controls: 0 for no effect and ±100 for the full control effect; nearly all actives have a fitted effect of over 50% in size. The note with it: ATP luminescence (CellTiter-Glo), 18 h; max response: stronger effect = lower value. The method, boiled down: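 Environmental chemicals tested in qHTS format against parental HEK293 cells; 18 h treatment, 37 C; read-out ATP luminescence (CellTiter-Glo), 30 min RT development.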
Experiment [17] in a line: qHTS assay for cell viability of the p53RE-bla HCT-116 cell line (AID 743292). Also: % is scaled to controls: 0 for no effect and ±100 for the full control effect; nearly all actives have a fitted effect of over 55% in size. The method, boiled down: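 ATP-based luminescent viability (CellTiter-Glo, 30 min RT) after 16 h compound treatment at 37 C of p53RE-bla HCT-116 cells, seeded at 4,000 cells/well and rested 5 h before dosing.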

Values joined by “and” are separate entries in the source; they are usually repeats but may differ in a detail not shown here. Equal entries are not always repeated. Inconclusive results are not listed. Active and inactive are the calls of the source. Unless noted, calls follow the shape of the dose curve; as a rule, active = well fitted curve in the direction sought with a large enough effect; inconclusive = small, poorly fitted or top-dose-only effect, or another doubt; inactive = no such curve, though single readings can be large; an effect the other way counts as inactive or inconclusive.

T1 sequence (P35557 whole entry, looked up): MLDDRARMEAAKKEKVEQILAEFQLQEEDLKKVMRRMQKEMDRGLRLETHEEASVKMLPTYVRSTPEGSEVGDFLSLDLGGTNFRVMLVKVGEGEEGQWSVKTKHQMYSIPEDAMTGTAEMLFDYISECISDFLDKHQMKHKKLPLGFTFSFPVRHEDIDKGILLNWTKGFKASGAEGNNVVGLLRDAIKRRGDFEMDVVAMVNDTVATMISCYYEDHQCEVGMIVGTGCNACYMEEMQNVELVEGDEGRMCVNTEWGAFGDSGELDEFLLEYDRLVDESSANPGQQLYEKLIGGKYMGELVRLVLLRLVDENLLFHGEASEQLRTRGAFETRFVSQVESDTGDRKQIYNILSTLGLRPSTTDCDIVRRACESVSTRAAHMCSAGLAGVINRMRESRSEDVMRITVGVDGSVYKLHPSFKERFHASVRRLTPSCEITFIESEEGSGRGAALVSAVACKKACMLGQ
T1 sequence (Q14397 whole entry, looked up): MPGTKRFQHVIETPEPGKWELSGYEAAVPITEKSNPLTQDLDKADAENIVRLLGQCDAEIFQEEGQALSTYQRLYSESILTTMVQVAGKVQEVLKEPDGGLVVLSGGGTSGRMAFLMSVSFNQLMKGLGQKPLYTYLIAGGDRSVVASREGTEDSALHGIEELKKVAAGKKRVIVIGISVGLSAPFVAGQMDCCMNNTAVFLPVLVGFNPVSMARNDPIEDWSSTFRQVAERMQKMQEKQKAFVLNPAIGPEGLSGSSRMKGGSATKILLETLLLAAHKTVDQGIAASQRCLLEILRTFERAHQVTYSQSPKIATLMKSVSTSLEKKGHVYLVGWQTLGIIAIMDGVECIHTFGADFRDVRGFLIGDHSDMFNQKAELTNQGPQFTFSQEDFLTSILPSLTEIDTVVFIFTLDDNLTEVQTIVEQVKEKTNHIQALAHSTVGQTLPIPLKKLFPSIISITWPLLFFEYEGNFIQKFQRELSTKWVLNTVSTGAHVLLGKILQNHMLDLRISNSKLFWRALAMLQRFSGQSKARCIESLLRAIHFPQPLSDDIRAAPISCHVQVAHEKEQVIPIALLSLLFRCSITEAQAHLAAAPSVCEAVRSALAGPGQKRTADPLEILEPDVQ

`CCC1(C)CC(=O)NC1=O` (configuration not stated): the Potency result in experiment [1], in [2], in experiment [8], in experiment [9] and in [10] was “inactive” throughout. Also, the max response in experiment [3] was 19% (inactive) and 33% (inactive). In experiment [4], the parasite growth, % of DMSO control amounted to 99.5%. In addition, the growth, % of control in experiment [5] turned out to be 102%. In addition, the cell viability, % of control (lower = more cytotoxic) in experiment [6] was 184%. Moreover, the viability (% of control) in experiment [7] came to 128%.
For `COc1ccccc1OCCNCC(O)COc1cccc2[nH]c3ccccc3c12` (configuration not stated), the Potency entry in experiment [1], in [2], in [8] and in experiment [13] was “inactive” in each case. In addition, the max response in experiment [3] is 6.87% (inactive) and 32.1% (inactive). For the same compound, the parasite growth, % of DMSO control in experiment [4] came to 16.5%. For the same compound, the parasite growth remaining, % of DMSO control (lower = more inhibition) in [11] was 17.9%. The compound also had a parasite growth, % of control (lower = inhibition) in experiment [12] of 20.7%. In addition, in experiment [5], the growth, % of control amounted to 5.04%. Also, in [6], the cell viability, % of control (lower = more cytotoxic) was determined as 167%. Besides, the viability (% of control) in experiment [7] was determined as 89.8%.
As for `CCc1cccc2c3c([nH]c12)C(CC)(CC(=O)O)OCC3` (configuration not stated), the Potency entry in experiment [1], in experiment [2], in experiment [8], in experiment [9], in experiment [10] and in experiment [13] was “inactive” each time. For the same compound, in experiment [3], the max response is 10.8% (inactive) and -5.14% (inactive). In addition, the parasite growth, % of DMSO control in [4] was 71%. Further, the parasite growth remaining, % of DMSO control (lower = more inhibition) in [11] is 86%. The compound further displayed a parasite growth, % of control (lower = inhibition) in experiment [12] of 85%. Also, the growth, % of control in experiment [5] was 94.1%. In addition, the cell viability, % of control (lower = more cytotoxic) in experiment [6] turned out to be 138%. The viability (% of control) in experiment [7] was 128%.
Turning to `CC(C(=O)O)c1cccc(C(=O)c2ccccc2)c1` (configuration not stated), the max response in [3] is 3.48% (inactive) and 27.8% (inactive). In [6], the cell viability, % of control (lower = more cytotoxic) was found to be 152%. The viability (% of control) in experiment [7] is 103%. Also, in [8], the Potency entry is “inactive”. The Potency in [9] was 7.43 µM (active); in experiment [13], 14.8 µM (active).
`Fc1ccc([C@@H]2CCNC[C@H]2COc2ccc3c(c2)OCO3)cc1`: the Potency entry in experiment [2], in experiment [8] and in experiment [9] was “inactive” each time. In addition, the Potency in experiment [3] was 12.6 µM (active) and 1.12 µM (active); in [14], 18.7 µM (active). The compound further registered a parasite growth, % of DMSO control in experiment [4] of 35.7%. In addition, the parasite growth remaining, % of DMSO control (lower = more inhibition) in experiment [11] came out at 39.5%. The compound further registered a parasite growth, % of control (lower = inhibition) in experiment [12] of 34.6%. The growth, % of control in [5] was 58.5%. Further, the cell viability, % of control (lower = more cytotoxic) in experiment [6] turned out to be 66.2%. The viability (% of control) in experiment [7] worked out at 79%.
Take `Clc1ccc(C(c2ccccc2Cl)C(Cl)Cl)cc1` (configuration not stated): the Potency result in experiment [2] and in experiment [8] was “inactive” throughout. In addition, in [3], the max response was -1.64% (inactive) and 6.44% (inactive). The parasite growth, % of DMSO control in [4] came out at 24.3%. In experiment [11], the parasite growth remaining, % of DMSO control (lower = more inhibition) came out at 51.1%. This compound also came in with a parasite growth, % of control (lower = inhibition) in experiment [12] of 54.8%. The growth, % of control in experiment [5] was 50.8%. Further, in [6], the cell viability, % of control (lower = more cytotoxic) stood at 22.5%. The viability (% of control) in [7] worked out at 18.1%.
Regarding `COC(=O)Nc1nc2ccc(C(=O)c3cccs3)cc2[nH]1`, the Potency entry in experiment [2], in experiment [8], in [15] and in experiment [13] was “inactive” each time. For the same compound, the max response in experiment [3] was 22.4% (inactive) and 23.7% (inactive). In experiment [4], the parasite growth, % of DMSO control came to 54.5%. Also, the parasite growth remaining, % of DMSO control (lower = more inhibition) in experiment [11] is 93.5%. In experiment [12], this compound had a parasite growth, % of control (lower = inhibition) of 91.6%. In experiment [5], this compound showed a growth, % of control of 80%. For the same compound, the viability (% of control) in experiment [7] came to 10.7%. In addition, the Potency in experiment [9] was 0.0037 µM (active); in experiment [14], 0.0118 µM (active); in experiment [10], 0.0047 µM (active).
Take `CNCCCC12CCC(c3ccccc31)c1ccccc12`: the Potency result in experiment [2] and in experiment [8] was “inactive” in each case. The compound further gave a parasite growth, % of DMSO control in experiment [4] of 16.9%. In addition, the parasite growth remaining, % of DMSO control (lower = more inhibition) in experiment [11] stood at 21.8%. In addition, the parasite growth, % of control (lower = inhibition) in [12] came out at 21.9%. The growth, % of control in experiment [5] turned out to be 7.27%. In experiment [6], the cell viability, % of control (lower = more cytotoxic) turned out to be 8.38%. Besides, the viability (% of control) in experiment [7] came to 13.7%. The Potency in experiment [10] was 18.7 µM (active); in experiment [13], 23.5 µM (active).
On to `O=c1c(-c2ccc(O)cc2)coc2cc(O)cc(O)c12`, for which the Potency result in experiment [2], in experiment [17], in experiment [8], in experiment [10] and in [13] was “inactive” throughout. Moreover, the max response in experiment [3] was 20.7% (inactive) and 7.37% (inactive); in [16] it was -13% (inactive) and -14.1% (inactive). Further, the parasite growth, % of DMSO control in [4] was found to be 72.2%. Moreover, the parasite growth remaining, % of DMSO control (lower = more inhibition) in [11] worked out at 88.4%. For the same compound, the parasite growth, % of control (lower = inhibition) in experiment [12] was found to be 57.2%. Also, the growth, % of control in experiment [5] was determined as 31.8%. Besides, the cell viability, % of control (lower = more cytotoxic) in [6] turned out to be 55.3%. For the same compound, the viability (% of control) in experiment [7] came out at 13.8%. The Potency in experiment [9] is 18.7 µM (active).

For the origin of these results see PubChem BioAssay (NCATS).
